From PubChem
The sample as a whole holds a higher share of hits than the screen did.
Pf Dd2 growth: inhibitors of Plasmodium falciparum Dd2 growth | 120,000 compounds, 4.3% hits | P. falciparum Dd2 growth, SYBR Green, 72 h | Potency, µM (highest dose often 28.9 µM), inactives show at the highest dose activity, negative = inhibition, hits mostly inhibitors; active = well fitted inhibition curve with a large enough effect;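 also: plate controls were DMSO vehicle for no effect and reference drug for full effect; nearly all actives have a fitted effect of over 65% in size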
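Readout: SYBR Green fluorescence, 485 nm excitation, 535 nm emission, after ~16 h lysis at 37C. Before that, Dd2-infected red cells (2.5% hematocrit) grew 72 h with compound, 29 uM top final concentration.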
* marks the source's active call; other numbers are inactive results; i = inactive; ! = not confirmed by another sample; [ ] = remark or other dose. Potency is read from the fitted curve at half-maximal effect.

SMILES	Pf Dd2 growth
CN(C)C[C@@H]1CN(Cc2ccncc2)C[C@H]1NC(=O)c1cc(F)cc(F)c1	-28.6%
O=C1CCN(S(=O)(=O)c2ccccc2)CCCN(C(=O)c2nccc3ccccc23)CCN1	-29.3%
CCc1noc(-c2cn(C3CCN(C(=O)c4ccc(OC)cc4)CC3)nn2)n1	i
O=C(CSc1nc(-c2ccc(Cl)cc2)nc2c1Cc1ccccc1O2)N1CCCCC1	32.9%
CC(C)NC(=O)N(C1CCOCC1)C1CNC1	-0.9%
N#Cc1ccc(-c2nc(C(=O)NCC3CCCCC3)no2)cc1	i
Cc1cc(C(F)(F)F)nn1CC(=O)NC1CCc2n[nH]c(=O)n2CC1 (stereo unspecified)	32.3%
CCC(O)c1nc2ccccc2n1Cc1cc(C)ccc1C (stereo unspecified)	11.2µM*
Cn1cc(C(=O)NCC2CN(C(=O)c3cc4ccccc4n3C)CC23CN(c2ccccc2)C3)cn1 (stereo unspecified)	i
Cc1cc(C(F)(F)F)n(-c2nc(C(=O)N3CCOCC(O)C3)cs2)n1 (stereo unspecified)	-2.9%
CCc1ccc(Cn2nnc(C(=O)Nc3ccc(C)cc3)c2N)cc1	-22.7%
Cc1cccc(CC(=O)N2CCCN(c3cc(-c4ccc(Cl)cc4)[nH]n3)CC2)c1	-18.7%
O=C(c1ccc2c(c1)N(Cc1ccccc1F)C(=O)c1ccccc1S2=O)N1CCOCC1 (stereo unspecified)	-20.1%
Cc1cnc(C(=O)NC2C[C@H]3CC[C@@H](C2)N3C(=O)c2cc(F)cc(F)c2)cn1 (stereo partly specified)	i
OCc1cccc(-c2ccc3ncc(Nc4ccc(OCCN5CCCC5)cc4)n3n2)c1	0.794µM*
O=C(CC1CC1)N1CCC(Oc2cnc3c(ccn3-c3cncnc3)c2)CC1	i
O=C1NC(C(=O)NCCN2CCCCC2)Cn2cccc21 (stereo unspecified)	59.9%
CC(C)c1noc(-c2cn(C3CCCN(C(=O)c4ccoc4)C3)nn2)n1 (stereo unspecified)	-1.4%
COCc1cc(C)nc2sc(C(=O)Nc3ccccc3O)c(N)c12	8.91µM*
COc1ccc(CNC(=O)N(C)C2CCc3nnc(C)n3CC2)cc1 (stereo unspecified)	i
CC1=C[C@@H](CNCc2ccc(C#N)cc2)[C@H](C(C)C)C[C@H]1Cc1nnc(-c2cccnc2)o1	-18.8%
COCC1CCN(Cc2cn(-c3ccccc3C)nc2-c2ccc(OC)c(F)c2)CC1	10µM*
COC(=O)c1ccc(CN2C(=O)[C@@H]3C[C@@H](O)CN3C3(CN(Cc4ccccc4)C3)C2=O)cc1	i
COC(=O)c1c(NC(=O)c2cccc(OC)c2)sc2c1CCC(C(C)(C)C)C2 (stereo unspecified)	-4.4%
CCN(CC)CCn1c(=N)n(CC(O)COc2ccccc2C)c2ccccc21 (stereo unspecified)	1.26µM*
SMILES	Pf Dd2 growth
COc1cccc(S(=O)(=O)NCC2Cn3cccc3C(=O)N2C)c1 (stereo unspecified)	-4.6%
CCn1cc(C(=O)N2CCOc3c(O)cc(-c4ccccc4C)cc3C2)cn1	12.6µM*
CC(=O)Nc1ccc(C2(C(=O)N(C)Cc3ccccc3)CCCCC2)cc1	i
Cc1nc(C)c(C(=O)NCC23CCCC=C2NC(=O)CC3)s1 (stereo unspecified)	4.5%
CCOc1ccc2c(c1)c(=O)c(S(=O)(=O)c1ccc(CC)cc1)cn2Cc1cccc(Cl)c1	10µM*
O=C(O)Cn1c(-c2cccs2)cc2cc(Cl)ccc21	-15.4%
O=C(NCc1cc(F)ccc1F)C1CN(S(=O)(=O)c2cccnc2)CC12CCCCC2 (stereo unspecified)	2.82µM*
Cc1oc(-c2ccc(Cl)cc2)nc1CN1CCC(C(=O)NCCCN2CCN(c3cccc(Cl)c3)CC2)CC1	-23.6%
c1cnc2nc(-c3c[nH]c4ncccc34)[nH]c2c1	25.1µM*!
CCCCn1c(C(C)NC(=O)c2ccccc2)nc2ccccc21 (stereo unspecified)	i
CC1=C[C@@H](CNC(=O)N2CCOCC2)[C@H](C(C)C)C[C@H]1Cc1nc2ccccc2[nH]1	-7.8%[44.1 µM]
COCCNC(=O)C1CCN(C(=O)N2CC3CC(C2)[C@H]2CCCC(=O)N2C3)CC1 (stereo partly specified)	23.7%
CN1CCN(c2nc3c(c(=O)[nH]2)CCN(Cc2ccc(Br)s2)CC3)CC1	18.8%[5.79 µM]
O=C(O)CCn1ncc2cc(OC3CCN(C(=O)Oc4ccccc4)CC3)ccc21	i
CC(C)Cc1nnc(NC(=O)C2CC(=O)N(c3n[nH]c4ccccc34)C2)s1 (stereo unspecified)	-3.4%
O=C(CCc1ccccc1)N1CCC[C@H]1c1nc(-c2ccccc2)no1	15.7%
CCC(CC)C(=O)N[C@H]1CO[C@H]2[C@@H]1OC[C@H]2OC(=O)Nc1ccccc1	i
COc1ccc(Nc2cc(C)c3cc(NC(=O)COc4cccc(C)c4)ccc3n2)cc1	3.98µM*
O[C@@H]1C[C@@H](c2nc(-c3ccccn3)no2)N(Cc2cc3ccccc3o2)C1	i
O=C(Nc1cccc(C(F)(F)F)c1)N1CCCC1c1nncn1C1CCCC1 (stereo unspecified)	i
CC(C)NS(=O)(=O)c1ccc2c(c1)nc(CCC(N)=O)n2C(C)C	-5.2%
CCOc1ccc(Cl)cc1CN(C)c1cc(C2CC(O)C2)nc(N)n1 (stereo unspecified)	11.2µM*
COCC(=O)N1C[C@@H]2C(=O)N(CCc3ccccc3)C(=O)[C@@H]2C1	21.1%
Cc1sc2ccn(CC(C)C)c(=O)c2c1C(=O)NCc1cc(F)cc(F)c1	i
CC(C)c1ccc(N2C(=O)CSC23C(=O)N(Cc2ccccc2)c2ccccc23)cc1 (stereo unspecified)	i
SMILES	Pf Dd2 growth
CC(=O)c1cc(C(=O)N2C[C@@H](CN3CCCN(C)CC3)[C@@H](CO)C2)cs1	-12.5%
Cc1ccc(-c2nc3ccc(Br)cn3c2Nc2ccc3c(c2)OCO3)o1	-20.5%
CC(C)CCN(C1CCOCC1)C1CCN(S(=O)(=O)c2cccnc2)CC1	10µM*
COCCN1C(=O)c2ccccc2C(C(=O)NCc2ccc(OC)cc2)C12CCCC2 (stereo unspecified)	-12.7%
O=C(NCCc1cnc[nH]1)C1CCCN(C2CCOCC2)C1 (stereo unspecified)	8.9%
COc1ccc(N(Cc2cccs2)C(=O)COc2cccc(Cl)c2)cc1	-8.1%
C1=C(c2cc(-c3ccncc3)cn3cncc23)CCOC1	i
O=S1(=O)CCC(S(=O)(=O)Nc2ccccc2)C1 (stereo unspecified)	3.0%
CCN(CC)[C@H]1[C@@H]2OC[C@@H](O2)[C@@H](NCc2ccc(N(C)C)cc2)[C@@H]1O	i
COC1CCOC2(CCN(S(=O)(=O)c3ccccc3C)CC2)C1 (stereo unspecified)	-5.4%
Cc1nc(C)c(CC(=O)NC2CCCN(CCCc3ccccc3)C2)c(=O)[nH]1 (stereo unspecified)	-5.3%
CC(C)NC(=O)C[C@@H]1CCNC[C@@H]1Cc1cc(-c2ccc(C(C)(C)C)cc2)on1	7.08µM*
CC1CCCN(Cc2c(O)ccc3c(=O)c(-c4ccccc4Cl)c(C(F)(F)F)oc23)C1 (stereo unspecified)	0.891µM*
O=C1CCN(C(=O)C2CCCC2)CCCC(c2nc(-c3ccccc3)no2)CCN1 (stereo unspecified)	i
O=C(NCCc1ccc(Cl)cc1)C1=NOC2CN(C(=O)Nc3cccnc3)CC12 (stereo unspecified)	-21.8%
Cc1cc(F)ccc1OC1CN([S+](=O)([O-])c2ccccc2)C1	i
Oc1c(C(Nc2ccccn2)c2ccccc2F)ccc2cccnc12 (stereo unspecified)	1.12µM*
